SMILES strings stand for the structures. Values joined by “and” are separate entries in the source; they are usually repeats but may differ in a detail not shown here. Equal entries are not always repeated.

In PubChem BioAssay AID651871 (Sanford-Burnham Center for Chemical Genomics, 2012) one finds activity (protection/inhibition) data, which are given here for three compounds.

The subject of this test is H9c2. Kind of test: protection of cardiomyocytes from stress damage, SAR follow-up, cell-based, panel, H9c2 and HL-1, ATP luminescence, set 2 (AID 651871).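 Note: cells exposed to stressor for 2 h before ATP readout; reference of the scale not given here.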 The following applies: H9c2/HL-1 cardiomyocytes, 2-deoxyglucose stress, with 2-deoxyglucose; run 7, at 79 µM (top of the series).
Consider `CCOC(=O)c1cccc(NC(=O)CNC(=O)c2cc(-c3cc(OC)c(OC)c(OC)c3)nc3ccccc23)c1`, for which the activity (protection/inhibition) amounted to 77%.
With `COc1ccc2c(c1OC)C(=O)N1c3ccccc3C(=O)N(Cc3cccc(Cl)c3Cl)C21` (stereo not drawn) the figure was 73.7% and 71.7% and -5.58%; with `COc1ccc2nc(-c3cc(OC)c(OC)c(OC)c3)cc(C(=O)NCC(=O)Nc3ccc(C(C)=O)cc3)c2c1`, 66.5%.
